Measured values: paper PMC7862700, “An all-to-all approach to the identification of sequence-specific readers for epigenetic DNA modifications on cytosine”

Key:
Test in all cases: DAPPL (digital affinity profiling via proximity ligation, sequencing); 10 mM Tris-HCl pH 7.5, 50 mM NaCl, 1 mM DTT, 4% glycerol, room temperature, 30 min; GST-TFs on glutathione beads, 16-mer random dsDNA library, 0.1% formaldehyde crosslink after washing; high values mean tight binding
Settings in all cases: protein: recombinant; tags: N-terminal GST; dsDNA, one strand shown
[1] = target: T1, FLI1 (Homo sapiens, UniProt Q01543 1-452)
T1 sequence: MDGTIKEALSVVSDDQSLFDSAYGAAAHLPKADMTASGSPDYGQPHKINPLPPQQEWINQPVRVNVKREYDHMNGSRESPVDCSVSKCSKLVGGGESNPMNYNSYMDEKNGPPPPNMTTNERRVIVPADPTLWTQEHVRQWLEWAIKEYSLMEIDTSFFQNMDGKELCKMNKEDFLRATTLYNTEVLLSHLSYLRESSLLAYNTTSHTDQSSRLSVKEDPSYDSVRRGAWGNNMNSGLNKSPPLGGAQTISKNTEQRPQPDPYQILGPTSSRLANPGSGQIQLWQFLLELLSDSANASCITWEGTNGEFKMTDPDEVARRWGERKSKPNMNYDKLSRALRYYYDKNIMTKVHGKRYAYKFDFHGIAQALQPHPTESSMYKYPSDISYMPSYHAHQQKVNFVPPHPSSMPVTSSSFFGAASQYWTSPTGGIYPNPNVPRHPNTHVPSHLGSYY
Summary of the method: (§1)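 Each value of binding signal is a hexamer's read frequency for a factor divided by the same hexamer's frequency in the tag-only sample. Barcoded, bead-captured GST fusions of human transcription factors made in yeast were pooled with that sample and incubated with 200 nmole of a random double-stranded 16-mer DNA library in Tris/NaCl/DTT/glycerol buffer at room temperature for 30 min. Washing, 0.1% formaldehyde crosslinking, proximity ligation, PCR and Illumina NextSeq500 sequencing followed.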

[2] = target: T2, ELK1 (Homo sapiens, UniProt P19419 1-428)
T2 sequence: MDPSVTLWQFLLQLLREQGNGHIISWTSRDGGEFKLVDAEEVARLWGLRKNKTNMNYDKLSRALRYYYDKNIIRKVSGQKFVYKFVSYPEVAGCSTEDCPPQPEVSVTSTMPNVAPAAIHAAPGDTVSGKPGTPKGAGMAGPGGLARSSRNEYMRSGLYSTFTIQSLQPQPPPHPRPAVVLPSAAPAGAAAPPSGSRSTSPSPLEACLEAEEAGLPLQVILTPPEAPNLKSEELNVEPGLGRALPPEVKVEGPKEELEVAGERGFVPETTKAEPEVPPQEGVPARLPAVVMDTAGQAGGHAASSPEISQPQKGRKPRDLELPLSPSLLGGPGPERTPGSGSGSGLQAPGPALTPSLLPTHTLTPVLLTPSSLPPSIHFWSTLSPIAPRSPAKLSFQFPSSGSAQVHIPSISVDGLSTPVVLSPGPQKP
Summary of the method: as §1

[3] = target: T3, ERG (Homo sapiens, UniProt P11308 1-479)
T3 sequence: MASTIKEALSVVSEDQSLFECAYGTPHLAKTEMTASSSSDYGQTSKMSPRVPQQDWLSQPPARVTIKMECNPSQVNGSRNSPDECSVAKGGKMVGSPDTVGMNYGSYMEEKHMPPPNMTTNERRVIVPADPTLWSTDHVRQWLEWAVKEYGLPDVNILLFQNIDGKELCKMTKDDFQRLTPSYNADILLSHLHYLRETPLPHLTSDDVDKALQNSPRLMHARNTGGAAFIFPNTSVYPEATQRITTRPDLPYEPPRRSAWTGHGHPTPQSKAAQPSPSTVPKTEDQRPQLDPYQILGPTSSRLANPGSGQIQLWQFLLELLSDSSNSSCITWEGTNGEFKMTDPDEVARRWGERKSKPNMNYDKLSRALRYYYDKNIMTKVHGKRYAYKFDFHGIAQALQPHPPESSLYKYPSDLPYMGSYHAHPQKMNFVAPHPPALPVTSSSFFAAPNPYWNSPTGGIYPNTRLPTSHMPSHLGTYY
Summary of the method: as §1

[4] = target: ELF1 (Homo sapiens, UniProt P32519 1-619)
Sequence of ELF1 (P32519 whole entry): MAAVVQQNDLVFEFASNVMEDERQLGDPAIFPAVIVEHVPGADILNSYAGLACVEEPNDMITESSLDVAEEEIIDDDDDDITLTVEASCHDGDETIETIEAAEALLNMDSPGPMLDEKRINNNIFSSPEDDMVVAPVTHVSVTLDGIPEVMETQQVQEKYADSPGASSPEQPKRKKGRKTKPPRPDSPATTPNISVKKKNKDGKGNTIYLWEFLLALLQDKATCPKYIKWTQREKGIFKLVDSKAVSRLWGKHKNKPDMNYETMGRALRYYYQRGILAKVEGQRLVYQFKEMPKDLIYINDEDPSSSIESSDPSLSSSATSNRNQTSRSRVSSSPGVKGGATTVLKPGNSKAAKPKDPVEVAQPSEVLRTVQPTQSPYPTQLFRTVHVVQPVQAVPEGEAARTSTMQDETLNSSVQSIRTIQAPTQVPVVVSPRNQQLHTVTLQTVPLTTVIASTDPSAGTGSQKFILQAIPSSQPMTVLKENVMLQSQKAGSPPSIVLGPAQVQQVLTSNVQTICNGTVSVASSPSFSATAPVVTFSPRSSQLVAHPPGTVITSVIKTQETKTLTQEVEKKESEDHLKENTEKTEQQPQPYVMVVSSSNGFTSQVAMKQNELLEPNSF
Summary of the method: as §1

[5] = target: T4, EHF (Homo sapiens, UniProt Q9NZC4 1-300)
T4 sequence: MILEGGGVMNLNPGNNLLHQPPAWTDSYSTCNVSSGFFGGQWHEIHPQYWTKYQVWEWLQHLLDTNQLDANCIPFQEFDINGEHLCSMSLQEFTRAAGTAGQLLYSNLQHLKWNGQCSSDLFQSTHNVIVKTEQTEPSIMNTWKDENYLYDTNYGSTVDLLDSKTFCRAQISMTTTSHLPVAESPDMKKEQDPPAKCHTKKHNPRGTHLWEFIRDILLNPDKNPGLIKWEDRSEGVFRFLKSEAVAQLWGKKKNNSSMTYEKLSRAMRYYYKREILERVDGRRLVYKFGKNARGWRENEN
Summary of the method: as §1

[6] = target: T5, ELK3 (Homo sapiens, UniProt P41970 1-407)
T5 sequence: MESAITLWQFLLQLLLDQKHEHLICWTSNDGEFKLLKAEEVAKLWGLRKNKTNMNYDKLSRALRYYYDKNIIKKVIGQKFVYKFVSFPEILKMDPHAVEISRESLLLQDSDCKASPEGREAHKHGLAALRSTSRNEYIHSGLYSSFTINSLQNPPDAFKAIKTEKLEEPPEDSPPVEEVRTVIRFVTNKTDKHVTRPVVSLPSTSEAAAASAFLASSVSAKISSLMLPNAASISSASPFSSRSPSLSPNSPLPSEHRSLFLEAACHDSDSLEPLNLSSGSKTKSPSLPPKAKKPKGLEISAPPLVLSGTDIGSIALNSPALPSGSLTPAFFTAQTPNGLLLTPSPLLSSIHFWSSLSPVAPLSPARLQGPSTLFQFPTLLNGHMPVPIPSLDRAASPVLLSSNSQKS
Summary of the method: as §1

[7] = target: T6, GABPA (Homo sapiens, UniProt Q06546 1-454)
T6 sequence: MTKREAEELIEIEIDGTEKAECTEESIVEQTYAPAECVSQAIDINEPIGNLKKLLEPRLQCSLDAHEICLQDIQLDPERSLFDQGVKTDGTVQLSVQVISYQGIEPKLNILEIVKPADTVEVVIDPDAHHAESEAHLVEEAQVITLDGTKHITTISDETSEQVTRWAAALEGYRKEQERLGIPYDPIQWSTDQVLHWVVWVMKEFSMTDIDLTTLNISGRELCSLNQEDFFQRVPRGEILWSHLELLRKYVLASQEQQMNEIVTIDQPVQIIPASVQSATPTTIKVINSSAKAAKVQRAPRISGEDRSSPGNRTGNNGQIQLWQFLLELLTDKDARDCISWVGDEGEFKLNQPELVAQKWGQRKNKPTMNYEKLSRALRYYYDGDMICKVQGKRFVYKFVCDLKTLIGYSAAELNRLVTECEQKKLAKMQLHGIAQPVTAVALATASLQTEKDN
Summary of the method: as §1

[8] = target: SPI1 (Homo sapiens, UniProt P17947 1-270)
Summary of the method: as §1

[9] = target: SPIB (Homo sapiens, UniProt Q01892 1-262)
Sequence of SPIB (Q01892 whole entry): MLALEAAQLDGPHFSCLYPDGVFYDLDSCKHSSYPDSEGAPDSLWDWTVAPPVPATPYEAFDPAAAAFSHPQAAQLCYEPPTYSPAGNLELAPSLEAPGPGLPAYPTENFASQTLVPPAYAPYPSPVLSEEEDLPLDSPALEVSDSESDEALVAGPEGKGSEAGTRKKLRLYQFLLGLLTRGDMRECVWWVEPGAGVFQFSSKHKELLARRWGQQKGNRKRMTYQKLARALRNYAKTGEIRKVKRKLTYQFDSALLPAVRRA
Summary of the method: as §1

Sequence | binding signal [1] | binding signal [2] | binding signal [3] | binding signal [4] | binding signal [5] | binding signal [6] | binding signal [7] | binding signal [8] | binding signal [9]
TAGATC | 1.05 fold enrichment (6-mer frequency, TF over GST control) | 1.14 fold enrichment (6-mer frequency, TF over GST control) | 1 fold enrichment (6-mer frequency, TF over GST control) | 1.06 fold enrichment (6-mer frequency, TF over GST control) | 1.04 fold enrichment (6-mer frequency, TF over GST control) | 1.21 fold enrichment (6-mer frequency, TF over GST control) |  |  | 
CTGCAG | 1.13 fold enrichment (6-mer frequency, TF over GST control) | 1.1 fold enrichment (6-mer frequency, TF over GST control) |  | 1.08 fold enrichment (6-mer frequency, TF over GST control) | 1.18 fold enrichment (6-mer frequency, TF over GST control) | 1.05 fold enrichment (6-mer frequency, TF over GST control) | 1.16 fold enrichment (6-mer frequency, TF over GST control) | 1.14 fold enrichment (6-mer frequency, TF over GST control) | 1.08 fold enrichment (6-mer frequency, TF over GST control)
CCGAAG | 1.12 fold enrichment (6-mer frequency, TF over GST control) | 1.09 fold enrichment (6-mer frequency, TF over GST control) |  | 1 fold enrichment (6-mer frequency, TF over GST control) | 1.03 fold enrichment (6-mer frequency, TF over GST control) | 1.03 fold enrichment (6-mer frequency, TF over GST control) | 1.12 fold enrichment (6-mer frequency, TF over GST control) |  | 1.04 fold enrichment (6-mer frequency, TF over GST control)
CCGCGC | 1.12 fold enrichment (6-mer frequency, TF over GST control) | 1.16 fold enrichment (6-mer frequency, TF over GST control) | 1.2 fold enrichment (6-mer frequency, TF over GST control) | 1.18 fold enrichment (6-mer frequency, TF over GST control) | 1.05 fold enrichment (6-mer frequency, TF over GST control) | 1.24 fold enrichment (6-mer frequency, TF over GST control) |  | 1.14 fold enrichment (6-mer frequency, TF over GST control) | 1.24 fold enrichment (6-mer frequency, TF over GST control)
ATAGGT | 1.08 fold enrichment (6-mer frequency, TF over GST control) | 1.01 fold enrichment (6-mer frequency, TF over GST control) | 1.01 fold enrichment (6-mer frequency, TF over GST control) |  | 1.04 fold enrichment (6-mer frequency, TF over GST control) |  |  | 1.01 fold enrichment (6-mer frequency, TF over GST control) | 1.04 fold enrichment (6-mer frequency, TF over GST control)
TCATAA | 1.03 fold enrichment (6-mer frequency, TF over GST control) | 1.05 fold enrichment (6-mer frequency, TF over GST control) |  | 1.02 fold enrichment (6-mer frequency, TF over GST control) |  |  | 1.03 fold enrichment (6-mer frequency, TF over GST control) | 1.06 fold enrichment (6-mer frequency, TF over GST control) | 
GAATTA | 1.09 fold enrichment (6-mer frequency, TF over GST control) | 1.05 fold enrichment (6-mer frequency, TF over GST control) | 1.01 fold enrichment (6-mer frequency, TF over GST control) | 1.04 fold enrichment (6-mer frequency, TF over GST control) | 1.12 fold enrichment (6-mer frequency, TF over GST control) | 1.12 fold enrichment (6-mer frequency, TF over GST control) |  | 1.07 fold enrichment (6-mer frequency, TF over GST control) | 1.02 fold enrichment (6-mer frequency, TF over GST control)
TGAGCT | 1.15 fold enrichment (6-mer frequency, TF over GST control) | 1.08 fold enrichment (6-mer frequency, TF over GST control) |  | 1.02 fold enrichment (6-mer frequency, TF over GST control) | 1.16 fold enrichment (6-mer frequency, TF over GST control) | 1.05 fold enrichment (6-mer frequency, TF over GST control) | 1.05 fold enrichment (6-mer frequency, TF over GST control) |  | 
ATGCTG | 1.09 fold enrichment (6-mer frequency, TF over GST control) |  |  | 1.13 fold enrichment (6-mer frequency, TF over GST control) | 1.22 fold enrichment (6-mer frequency, TF over GST control) |  | 1.07 fold enrichment (6-mer frequency, TF over GST control) | 1.07 fold enrichment (6-mer frequency, TF over GST control) | 1.05 fold enrichment (6-mer frequency, TF over GST control)
